As usually defined, the AC50 is the concentration at which the activity in the assay is half-maximal.

Data on 35 molecules can be found in PubChem BioAssay (EPA / NIEHS).

The structures appear in SMILES notation. Inconclusive results are not listed. The source made the active and inactive calls. The calls were made as follows, unless noted: active = hit-call score of the fitted dose curve at least 0.9, where 1 is the maximum; inactive = score below 0.9.

Experiment [1] addresses Oxysterols receptor LXR-beta (Homo sapiens) (UniProt P55055). Kind of experiment: ATG_LXRb_TRANS: Attagene TRANS-FACTORIAL HepG2 Assay for human Liver X Receptor beta (LXRb) (AID 2282981; active = hit-call score of the fitted dose curve at least 0.9, where 1 is the maximum). The following applies: HepG2 Attagene TRANS GAL4-LXRb reporter, mRNA. An outline of the steps:
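HepG2 cells transiently transfected with GAL4-UAS reporter units for chimeric NR-Gal4 proteins, dosed for 24 h. Reporter transcripts measured by RT-PCR and capillary electrophoresis; gain-of-signal fitting relative to DMSO.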

Experiment [2] concerns the target Nuclear receptor subfamily 4 group A member 2 (Homo sapiens) (UniProt P43354). As to the kind of experiment: ATG_NURR1_TRANS: Attagene TRANS-FACTORIAL HepG2 Assay for human Nuclear Receptor Related Protein 1 (NURR1) (AID 2282985; active = hit-call score of the fitted dose curve at least 0.9, where 1 is the maximum). The following applies: HepG2 Attagene TRANS reporter, mRNA readout. In outline:
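HepG2 cells transiently transfected with NURR1-Gal4 chimera and GAL4-UAS reporter units; after 24 hr compound exposure, reporter mRNA quantified by RT-PCR and capillary electrophoresis; gain of signal fitted against DMSO.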

Experiment [3] addresses Transcriptional activator Myb (Homo sapiens) (UniProt P10242). Kind of experiment: ATG_Myb_CIS: Attagene CIS-FACTORIAL HepG2 Assay for human Myeloblastosis (Myb) Proto-Oncogene Transcription Factor (AID 2282986). The following applies: HepG2 Attagene CIS-FACTORIAL Myb reporter transcription; actives raise or lower the signal. An outline of the steps:
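After 24 h of compound dosing, total RNA from transfected HepG2 cells is reverse-transcribed and the reporter sequences amplified, labeled and separated by capillary electrophoresis. Values come from bidirectional fitting against DMSO.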

Experiment [4] in a line: ATG_NFI_CIS: Attagene CIS-FACTORIAL HepG2 Assay for human Nuclear Factor I (NFI) (AID 2282989). The following applies: HepG2 cis-regulatory reporter, NFI response element transcription; actives raise or lower the signal. In outline: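 Cells: human liver HepG2, transiently transfected with promoter-regulated reporter transcription units. Exposure 24 h. Detection: fluorescent RT-PCR products separated by capillary electrophoresis, normalised to DMSO negative control.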

In experiment [5] the target is Hepatocyte nuclear factor 4-alpha (Homo sapiens) (UniProt P41235). As to the kind of experiment: ATG_HNF4a_TRANS: Attagene TRANS-FACTORIAL HepG2 Assay for human Hepatocyte Nuclear Factor 4 alpha (HNF4a) (AID 2282982; active = hit-call score of the fitted dose curve at least 0.9, where 1 is the maximum). The following applies: HepG2 HNF4a transactivation reporter, mRNA readout. An outline of the steps:
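HepG2 cells transiently transfected with HNF4a-Gal4 chimera and GAL4-UAS reporter units, dosed for 24 h. Reporter mRNA measured by RT-PCR, fluorescent primer extension and capillary electrophoresis; gain-of-signal fitted relative to DMSO.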

Experiment [6] in a line: ATG_M_06_TRANS: Attagene TRANS-FACTORIAL HepG2 Assay for M06 Transcription Factor (Internal Marker) (AID 2282983; active = hit-call score of the fitted dose curve at least 0.9, where 1 is the maximum;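 as to AC50: potency for rise in reporter mRNA above DMSO baseline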;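 as to outcome: reporter transcript level by RT-PCR then capillary electrophoresis fluorescence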). The following applies: HepG2 Attagene TRANS M06 internal marker reporter. In outline: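 After a 24 h chemical treatment of transfected HepG2, RNA underwent DNase I treatment, reverse transcription and reporter-specific PCR; labelled, HpaI-digested products were sized by capillary electrophoresis. Signal increase relative to DMSO defined activity.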

Experiment [7] addresses Nuclear respiratory factor 1 (Homo sapiens) (UniProt Q16656). Kind of experiment: ATG_NRF1_CIS: Attagene CIS-FACTORIAL HepG2 Assay for human Nuclear Respiratory Factor 1 (NRF1) Orphan Gene (AID 2282987). The following applies: HepG2 NRF1 cis-element reporter, Attagene multiplex; actives raise or lower the signal. An outline of the steps:
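Measured: fluorescent reporter-specific RT-PCR products from transfected HepG2 cells, separated by capillary electrophoresis. Exposure lasted 24 h. Analysis used bidirectional curve fitting with DMSO as negative control.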

The nature of experiment [8]: ATG_M_32_TRANS: Attagene TRANS-FACTORIAL HepG2 Assay for M32 Transcription Factor (Internal Marker) (AID 2282984; active = hit-call score of the fitted dose curve at least 0.9, where 1 is the maximum;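 also: transcript level of a background control reporter unit measured by RT-PCR and capillary electrophoresis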). The following applies: HepG2 Attagene TRANS M32 internal marker reporter. An outline of the steps:
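HepG2 cells transiently transfected with GAL4-UAS reporter units, dosed for 24 hours. Reporter mRNA quantified by RT-PCR, 6-FAM labelling, HpaI digestion and capillary electrophoresis; internal-marker signal fitted upward relative to DMSO.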

Sequence of Nuclear respiratory factor 1 (Homo sapiens) (Q16656 whole entry, looked up): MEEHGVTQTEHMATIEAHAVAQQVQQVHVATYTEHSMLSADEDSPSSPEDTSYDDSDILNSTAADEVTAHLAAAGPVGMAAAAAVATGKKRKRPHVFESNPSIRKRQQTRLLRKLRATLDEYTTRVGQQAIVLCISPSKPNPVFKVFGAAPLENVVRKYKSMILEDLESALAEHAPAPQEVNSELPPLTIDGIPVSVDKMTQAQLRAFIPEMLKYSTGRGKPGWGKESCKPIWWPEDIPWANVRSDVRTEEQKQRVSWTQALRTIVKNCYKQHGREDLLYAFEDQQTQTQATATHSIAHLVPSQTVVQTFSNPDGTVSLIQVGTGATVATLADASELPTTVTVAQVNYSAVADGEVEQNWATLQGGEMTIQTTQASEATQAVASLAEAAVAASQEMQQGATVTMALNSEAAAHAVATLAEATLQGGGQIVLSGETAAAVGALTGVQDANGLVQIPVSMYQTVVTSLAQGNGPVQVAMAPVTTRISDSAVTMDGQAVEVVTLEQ
Sequence of Nuclear receptor subfamily 4 group A member 2 (Homo sapiens) (P43354 whole entry, looked up, the tested form may be a part): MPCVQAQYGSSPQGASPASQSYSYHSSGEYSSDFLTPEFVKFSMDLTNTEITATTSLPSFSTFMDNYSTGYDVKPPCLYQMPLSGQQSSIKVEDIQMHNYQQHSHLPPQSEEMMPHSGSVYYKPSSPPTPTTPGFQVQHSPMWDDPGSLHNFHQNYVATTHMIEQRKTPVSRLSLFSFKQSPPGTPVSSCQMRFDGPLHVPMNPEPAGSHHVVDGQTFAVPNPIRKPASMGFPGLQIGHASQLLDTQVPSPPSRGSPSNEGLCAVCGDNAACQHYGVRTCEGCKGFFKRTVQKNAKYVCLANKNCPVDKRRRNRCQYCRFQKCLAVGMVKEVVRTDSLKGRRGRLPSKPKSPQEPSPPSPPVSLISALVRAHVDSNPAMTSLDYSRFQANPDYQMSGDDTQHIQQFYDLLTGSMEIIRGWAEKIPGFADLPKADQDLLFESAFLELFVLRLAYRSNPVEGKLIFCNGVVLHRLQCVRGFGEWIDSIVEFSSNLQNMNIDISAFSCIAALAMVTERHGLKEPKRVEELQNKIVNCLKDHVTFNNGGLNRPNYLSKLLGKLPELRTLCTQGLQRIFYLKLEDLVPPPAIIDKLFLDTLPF
Sequence of Transcriptional activator Myb (Homo sapiens) (P10242 whole entry, looked up): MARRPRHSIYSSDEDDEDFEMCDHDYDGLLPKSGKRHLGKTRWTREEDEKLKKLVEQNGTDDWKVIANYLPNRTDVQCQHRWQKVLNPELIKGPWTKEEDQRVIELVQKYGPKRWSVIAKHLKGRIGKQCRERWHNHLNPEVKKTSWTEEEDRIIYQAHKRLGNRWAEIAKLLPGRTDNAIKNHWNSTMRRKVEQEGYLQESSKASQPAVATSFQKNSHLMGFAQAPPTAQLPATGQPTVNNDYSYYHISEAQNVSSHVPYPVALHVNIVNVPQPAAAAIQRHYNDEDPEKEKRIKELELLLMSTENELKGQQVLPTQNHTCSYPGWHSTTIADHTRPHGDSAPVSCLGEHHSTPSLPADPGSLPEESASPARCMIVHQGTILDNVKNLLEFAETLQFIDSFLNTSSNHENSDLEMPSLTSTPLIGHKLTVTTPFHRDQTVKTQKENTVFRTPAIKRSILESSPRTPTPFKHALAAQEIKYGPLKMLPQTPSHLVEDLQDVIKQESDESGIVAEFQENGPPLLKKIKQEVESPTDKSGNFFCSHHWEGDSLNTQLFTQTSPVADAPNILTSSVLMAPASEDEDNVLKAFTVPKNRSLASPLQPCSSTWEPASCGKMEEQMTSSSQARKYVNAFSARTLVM
Sequence of Hepatocyte nuclear factor 4-alpha (Homo sapiens) (P41235 whole entry, looked up, the tested form may be a part): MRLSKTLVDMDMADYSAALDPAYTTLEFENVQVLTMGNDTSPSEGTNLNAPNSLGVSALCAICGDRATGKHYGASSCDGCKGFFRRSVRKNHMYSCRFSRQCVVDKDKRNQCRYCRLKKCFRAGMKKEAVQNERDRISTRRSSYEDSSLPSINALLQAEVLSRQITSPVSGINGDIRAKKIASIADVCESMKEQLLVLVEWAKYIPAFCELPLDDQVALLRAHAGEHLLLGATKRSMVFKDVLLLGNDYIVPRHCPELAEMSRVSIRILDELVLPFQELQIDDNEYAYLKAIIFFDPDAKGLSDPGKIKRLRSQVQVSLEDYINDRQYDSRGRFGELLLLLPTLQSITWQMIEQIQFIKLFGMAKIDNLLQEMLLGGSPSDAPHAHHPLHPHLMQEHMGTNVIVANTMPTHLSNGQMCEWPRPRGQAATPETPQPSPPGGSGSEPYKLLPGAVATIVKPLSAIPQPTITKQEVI
Sequence of Oxysterols receptor LXR-beta (Homo sapiens) (P55055 whole entry, looked up, the tested form may be a part): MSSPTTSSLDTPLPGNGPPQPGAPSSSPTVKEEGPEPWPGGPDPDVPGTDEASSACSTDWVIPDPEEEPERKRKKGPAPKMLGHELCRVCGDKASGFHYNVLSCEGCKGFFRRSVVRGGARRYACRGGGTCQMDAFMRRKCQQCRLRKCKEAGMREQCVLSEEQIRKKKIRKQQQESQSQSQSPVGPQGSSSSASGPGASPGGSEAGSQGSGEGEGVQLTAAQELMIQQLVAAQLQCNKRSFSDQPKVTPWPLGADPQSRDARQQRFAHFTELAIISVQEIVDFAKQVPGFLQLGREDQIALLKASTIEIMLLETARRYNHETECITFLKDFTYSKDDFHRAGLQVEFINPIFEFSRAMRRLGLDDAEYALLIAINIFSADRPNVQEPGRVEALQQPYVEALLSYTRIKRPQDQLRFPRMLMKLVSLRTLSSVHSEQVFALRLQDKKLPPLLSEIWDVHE

Take `Nc1cccc2ccccc12`: the result in experiment [1], in experiment [2], in experiment [3] and in experiment [4] was inactive.
Consider `C[C@@H](Oc1ccc(Cl)cc1Cl)C(=O)O`, for which the molecule was called inactive in experiment [5], in experiment [6], in experiment [2], in experiment [3] and in experiment [4].
Turning to `CCC[CH2][Sn]([Cl])([Cl])[Cl]`, the result in experiment [5], in experiment [3], in experiment [7] and in experiment [4] was inactive.
As to `CCOP(=S)(OCC)Oc1nc(Cl)c(Cl)cc1Cl`, the molecule was classed as inactive in experiment [6], in experiment [8], in experiment [2] and in experiment [3]. For the same molecule, the AC50 in experiment [4] is 69.6 µM (active).
For the molecule `Clc1ccc(COC(Cn2ccnc2)c2ccc(Cl)cc2Cl)cc1` (stereo not given), the molecule was classed as inactive in experiment [6], in experiment [8], in experiment [2], in experiment [3], in experiment [7] and in experiment [4].
Turning to `CCCCCCCCSC(=O)Oc1cc(Cl)nnc1-c1ccccc1`, the call in experiment [2], in experiment [3] and in experiment [7] was inactive. The AC50 in experiment [4] was 73.7 µM (active).
For the molecule `COc1cc2c(cc1OC)[C@@]13CCN4CC5=CCO[C@H]6CC(=O)N2[C@H]1[C@H]6[C@H]5C[C@H]43`, the outcome in experiment [5], in experiment [8], in experiment [3], in experiment [7] and in experiment [4] was inactive.
As for `C=C(C)C(=O)[O][Sn]([CH2]CCC)([CH2]CCC)[CH2]CCC`, the molecule was called inactive in experiment [5], in experiment [6], in experiment [3] and in experiment [4]. For the same molecule, the AC50 in experiment [2] is 0.00168 µM (active).
Take `O=C(OC1CCCCC1)c1ccccc1C(=O)OC1CCCCC1`: the call in experiment [6], in experiment [8], in experiment [2], in experiment [3], in experiment [7] and in experiment [4] was inactive.
As for `O=C(CCl)CCl`, the result in experiment [6], in experiment [2], in experiment [3] and in experiment [4] was inactive.
As for `CNC`, the molecule was called inactive in experiment [1], in experiment [8], in experiment [2], in experiment [3] and in experiment [4].
In the case of `COP(=O)(OC)O/C(=C\Cl)c1cc(Cl)c(Cl)cc1Cl`, the outcome in experiment [6], in experiment [8] and in experiment [4] was inactive. Moreover, the results for the AC50 in experiment [2], in experiment [3] and in experiment [7] were 115 µM (active), 170 µM (active) and 66.2 µM (active), respectively.
Turning to `CCCCC(CC)CO[N+](=O)[O-]` (stereo not given), the outcome in experiment [5], in experiment [6], in experiment [8], in experiment [2], in experiment [3] and in experiment [7] was inactive. For the same molecule, the molecule was classed as inactive in experiment [4].
Regarding `Cn1sc(Cl)cc1=O`, the call in experiment [6], in experiment [8], in experiment [3], in experiment [7] and in experiment [4] was inactive.
With `O=[N+]([O-])c1ccc2c3c(cccc13)CC2`, the result in experiment [5], in experiment [8], in experiment [3], in experiment [7] and in experiment [4] was inactive.
Turning to `Oc1c(I)cc(I)cc1I`, the result in experiment [5], in experiment [6], in experiment [8], in experiment [3], in experiment [7] and in experiment [4] was inactive. Moreover, the concentration at half-maximal activity (AC50) in experiment [2] was 100 µM (active).
Regarding `O=C(O)Cc1ccccc1`, the outcome in experiment [5], in experiment [3], in experiment [7] and in experiment [4] was inactive.
In the case of `COc1cccc(C=O)c1`, the result in experiment [5], in experiment [6], in experiment [8], in experiment [3] and in experiment [4] was inactive.
For `CCCCCCCCC(=O)NCc1ccc(O)c(OC)c1`, the molecule was classed as inactive in experiment [5], in experiment [6], in experiment [8], in experiment [2], in experiment [3] and in experiment [7]. Moreover, in experiment [4], the AC50 is 151 µM (active).
For the molecule `O=C(Cc1ccccc1)c1ccccc1`, the molecule was classed as inactive in experiment [6], in experiment [8], in experiment [3], in experiment [7] and in experiment [4].
As to `O=Cc1cccc(Oc2ccccc2)c1`, the molecule was called inactive in experiment [5], in experiment [6], in experiment [8], in experiment [2], in experiment [3] and in experiment [7]. In experiment [4], the call was inactive.
As for `O=[N+]([O-])c1c(Cl)c(Cl)cc(Cl)c1Cl`, the molecule was classed as inactive in experiment [8], in experiment [3], in experiment [7] and in experiment [4].
For `Clc1nc(Cl)nc(Cl)n1`, the result in experiment [5], in experiment [6], in experiment [8], in experiment [2], in experiment [3] and in experiment [7] was inactive. Besides, the molecule was called inactive in experiment [4].
Turning to `CC(=O)OC(c1ccccc1)C(Cl)(Cl)Cl` (stereo not given), the outcome in experiment [1], in experiment [8], in experiment [3], in experiment [7] and in experiment [4] was inactive.
As for `O=C(Nc1ccc2[nH]ccc2c1)c1cc2cc(F)ccc2n1Cc1cccc(F)c1`, the result in experiment [5], in experiment [8], in experiment [2], in experiment [3], in experiment [7] and in experiment [4] was inactive.
Take `CC(C)(C)c1cc(O)ccc1O`: the outcome in experiment [6], in experiment [8], in experiment [3], in experiment [7] and in experiment [4] was inactive.
In the case of `CC(C)(OO)c1ccccc1`, the outcome in experiment [8], in experiment [3], in experiment [7] and in experiment [4] was inactive.
In the case of `Cc1ccc2ccccc2c1C`, the molecule was called inactive in experiment [1], in experiment [8] and in experiment [3].
As to `COc1cc(OC)nc(NC(=O)NS(=O)(=O)c2ncccc2C(=O)N(C)C)n1`, the result in experiment [5], in experiment [6], in experiment [8], in experiment [3], in experiment [7] and in experiment [4] was inactive.
`Cc1cc(Cl)ccc1O[C@H](C)C(=O)O`: the molecule was classed as inactive in experiment [5], in experiment [6], in experiment [2], in experiment [3] and in experiment [4].
`CC(Br)C(=O)O` (stereo not given): the molecule was called inactive in experiment [5], in experiment [8], in experiment [3], in experiment [7] and in experiment [4].
Take `Nc1ccc(Cl)cc1C(=O)c1ccccc1`: in experiment [6], the AC50 was 160 µM (active). For the same molecule, the molecule was classed as inactive in experiment [8], in experiment [3] and in experiment [4].
For `CCC1(c2ccc(N)cc2)CCC(=O)NC1=O` (stereo not given), the molecule was classed as inactive in experiment [5], in experiment [6], in experiment [3], in experiment [7] and in experiment [4].
Consider `Oc1ccc(-c2ccccc2)cc1`, for which the molecule was called inactive in experiment [6], in experiment [8], in experiment [3], in experiment [7] and in experiment [4].
`O=CC=O`: the molecule was classed as inactive in experiment [5], in experiment [6], in experiment [3], in experiment [7] and in experiment [4].
